Laboratory results reported in PubChem BioAssay AID485275 (NMMLSC, 2010).
The campaign covered roughly 330,000 compounds. About 1,400 (0.42%) were called active. This is one part of a sample in which actives are shown more often than they occur.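 How the source made its calls: active means plate passing quality check with inhibition over a set limit, or well fluorescence over plate mean plus 4 SD; inactive means the rest.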

Assay: inhibitors of Candida efflux pumps in yeast, primary screen, S. cerevisiae, Nile Red, multiplex (AID 485275);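 further: Nile Red retained in pooled yeast measured as flow cytometry median fluorescence; 0% = buffer negative control and 100% = Enniatin B positive control; higher means more Nile Red kept so more efflux inhibition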
Details: S. cerevisiae Candida pump triplex, at 10 µM, stronger effect = higher value

Row | Structure (SMILES) | inhibition
1 | CCOC(=O)c1c(N=CN(C)C)c(C#N)c2n1CCCC2 | -0.18% (inactive)
2 | Cc1c(C(=O)NCCN2C(=O)S/C(=C\c3cccs3)C2=O)cccc1[N+](=O)[O-] | 0.33% (inactive)
3 | O=C(NN1C(=O)C2CCCCC2C1=O)c1ccco1 (stereo not drawn) | -0.1% (inactive)
4 | Cc1cccc(-n2c(C)cc(/C=N\NC(=O)c3cccs3)c2C)c1 | -0.56% (inactive)
5 | CC(=C/c1ccccc1)/C=N/NC(=O)c1cc(C)oc1C | 0.06% (inactive)
6 | COc1ccccc1NC(=O)[C@H](COCc1ccccc1)NC(=O)OC(C)(C)C | -0.12% (inactive)
7 | O=C(CSC1CC(=O)N(CCc2ccccc2)C1=O)Nc1ccc(Cl)cc1 (stereo not drawn) | 0.17% (inactive)
8 | COCCOC1CCN(C(=O)c2ccc(OC)c(OC3CCN(C(C)C)CC3)c2)CC1 | -0.1% (inactive)
9 | O=C(NCCc1ccccn1)c1cc(-c2ccc(Cl)cc2)nc2ccccc12 | 0.18% (inactive)
10 | Cc1nn(C)cc1C(=O)Nc1ccccc1Br | 6.48% (active)
11 | COC(=O)[C@]1(CC(C)C)N[C@H](c2ccc(SC3CCCCC3)cc2)[C@@H]2C(=O)N(C)C(=O)[C@@H]21 | -0.02% (inactive)
12 | COC(C(=O)Nc1ccc(C(C)=O)cc1)c1ccccc1 (stereo not drawn) | -0.08% (inactive)
13 | CCOC(=O)C1CCN(C(c2cc3cc(C)cc(C)c3[nH]c2=O)c2nnnn2C2CCCCC2)CC1 (stereo not drawn) | 0.07% (inactive)
14 | Cn1nc(C(C)(C)C)c(NC(=O)c2sccc2Cl)c1C(C)(C)C | 0.22% (inactive)
15 | O=C1CC(NNc2ccccc2)C(=O)N1c1cccc(Cl)c1 (stereo not drawn) | 0.07% (inactive)
16 | O=C(O)c1cc(Cl)c(Cl)cc1C(=O)Nc1cccc2ncccc12 | -0.06% (inactive)
17 | CCNc1c(NS(=O)(=O)c2ccc(C3CCCCC3)cc2)c(=O)oc2ccccc12 | 1.37% (active)
18 | O=C(COc1ccccc1F)NNC(=O)c1cc(Br)ccc1Cl | 0.03% (inactive)
19 | Cc1nnc(SCC(=O)NC(=O)NC2CCCC2)n1N | 0.12% (inactive)
20 | CCCCOc1ccc(C(=O)NCC(=O)OCC(=O)c2c(N)n(C)c(=O)n(C)c2=O)cc1 | 0.65% (active)
21 | Nc1nnc(C2CCCC2)s1 | 0.48% (inactive)
22 | O=C(OCC(=O)c1c[nH]c2ccccc12)c1cccc(O)c1 | 0.55% (inactive)
23 | O=C1CC2(CCN(C(=O)COc3ccc(F)cc3)CC2)Oc2ccccc21 | -0.44% (inactive)
